ssDAF12 agonist: activates DAF-12 receptor from parasite S. stercoralis | HEK293 ssDAF-12/GRIP1 lit1-tk-luc reporter, luminescence; % of 3 µM dafachronic acid response | activation, % at 6.8 µM | hit rate 1% among 370,000 | AID 652126;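 active = activation above the mean over all tested compounds plus 3 SD, cut at about 0.9% in these data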
hcDAF12 agonist: activators of H. contortus DAF-12 nuclear receptor; HEK293 hcDAF-12 lit1-tk-luc reporter, luminescence; 0% DMSO, 100% Δ7-dafachronic acid; activation, % at 6.8 µM; hit rate 1.4% among 370,000;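 active = activation above the mean of all tested compounds plus 3 SD, cut at about 5.5% in these data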
AHR act: activators of human aryl hydrocarbon receptor. P35869. AHR-responsive luciferase reporter cells, luminescence. activation, % at 5 µM. hit rate 2.5% among 320,000. AID 2796; in the data active = activation above about 47%
Target sequence (P35869 whole entry, looked up): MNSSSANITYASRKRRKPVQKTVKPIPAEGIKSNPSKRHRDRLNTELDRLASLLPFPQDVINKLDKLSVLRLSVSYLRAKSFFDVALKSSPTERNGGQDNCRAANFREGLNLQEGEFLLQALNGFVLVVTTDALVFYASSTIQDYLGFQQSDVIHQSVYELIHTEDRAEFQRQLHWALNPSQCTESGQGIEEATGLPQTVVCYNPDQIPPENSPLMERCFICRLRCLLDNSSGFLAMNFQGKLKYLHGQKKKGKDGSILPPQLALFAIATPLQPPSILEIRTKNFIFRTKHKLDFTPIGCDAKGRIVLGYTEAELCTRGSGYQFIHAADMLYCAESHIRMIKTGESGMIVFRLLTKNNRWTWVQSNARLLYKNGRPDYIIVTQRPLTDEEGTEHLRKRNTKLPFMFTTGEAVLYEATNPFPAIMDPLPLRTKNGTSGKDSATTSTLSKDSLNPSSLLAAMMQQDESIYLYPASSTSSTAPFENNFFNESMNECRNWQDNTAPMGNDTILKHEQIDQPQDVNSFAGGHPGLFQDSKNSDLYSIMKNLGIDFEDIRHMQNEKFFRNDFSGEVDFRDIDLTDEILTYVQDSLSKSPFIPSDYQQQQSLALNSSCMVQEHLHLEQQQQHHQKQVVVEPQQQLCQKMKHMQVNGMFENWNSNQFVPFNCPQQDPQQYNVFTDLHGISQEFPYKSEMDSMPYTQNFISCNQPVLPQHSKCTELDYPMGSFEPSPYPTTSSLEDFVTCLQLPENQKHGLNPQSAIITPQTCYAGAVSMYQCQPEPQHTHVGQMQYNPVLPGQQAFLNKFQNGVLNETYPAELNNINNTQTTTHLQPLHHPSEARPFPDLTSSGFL
DAX1 inh-1: inhibitors of DAX1 repression of SF-1 activated StAR promoter. hit rate 1.1% among 370,000. HEK293T StAR-luciferase reporter, SF-1/DAX-1 repression relief. inhibition, % at 6.8 µM. AID 652010;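 active = inhibition above the mean over all tested compounds plus 3 SD, cut at about 3.6% in these data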;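 note: higher inhibition means more luminescence from relief of DAX-1 repression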
hgDAF-12 ag: agonists of H. glycines DAF-12 nuclear receptor. HEK293 GAL4-hgDAF12 UAS-luciferase reporter, agonist luminescence; normalized to butyrate control. activation, % at 6.8 µM. hit rate 1.8% among 370,000. AID 687014;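 active = activation above a cutoff set at the mean of all screened compounds plus 3 SD, cut at about 10% in these data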
DAX1 inh-2: NR0B1 (DAX1) inhibition; P51843; HEK293 Gal4-DAX1 luciferase reporter, luminescence; inhibition, % at 6.75 µM; hit rate 0.99% among 340,000;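 active = inhibition above the mean over all tested compounds plus 3 SD, cut at about 4.2% in these data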;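 note: inhibition shows as a rise in luminescence from relieved DAX1 repression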
Numbers stand for hits; 0 = inactive; - = no result given. Most compounds without a hit are left out; they make up all but 5.7% or so of the library.

SMILES	ssDAF12 agonist	hcDAF12 agonist	AHR act	DAX1 inh-1	hgDAF-12 ag	DAX1 inh-2
O=C(Nc1ccon1)c1ccc(Br)s1	0	0	0	0	0	0
COc1ccccc1-n1c(=O)oc2ccc(Cl)cc2c1=O	0	0	68.2	0	0	0
CCc1ccc(Nc2nnc(SCC(=O)Nc3ccc(C(=O)O)cc3)s2)cc1	0	0	0	3.7	0	0
Cc1cc2ccccn2c1C(=O)c1ccc([N+](=O)[O-])o1	0	0	0	0	0	0
O=C(NNC(=O)c1ccccc1F)c1ccc(-c2ccc(Cl)cc2)o1	0	0	68	0	0	0
O=C(Nc1nncs1)c1cc2c(s1)CCC2	0	0	0	0	12	0
O=C1C=C(Nc2ccccc2O)c2ccccc2C1=O	0	0	72	0	0	0
CCSc1ccc(/C(N)=N/OC(=O)c2cccs2)cn1	0	0	0	3.9	0	0
COc1ccc(OC)c(Nc2nc(NCc3ccco3)c3ccccc3n2)c1	0	0	60	0	0	0
O=C(CC(=O)Nc1ccc(F)cc1)Nc1ccc(F)cc1	0	0	0	0	0	0
COc1ccc(Nc2nc3c([nH]2)c(=O)[nH]c(=O)n3C)cc1	0	0	0	0	0	0
C/C(=N\NC(=O)Cc1ccccc1)c1cccs1	0	0	0	0	0	0
Cc1ccc(C2=NN(CC(=O)O)C(=O)CC2)cc1	0	0	0	0	0	0
Cc1cc(N)n2ncc(-c3ccccc3)c2n1	0	0	61	0	11	0
Cc1cc2c(c(=O)o1)[C@@]1(C(=O)N(C)c3c(Br)cccc31)C1=C(CCCC1=O)O2	0	0	-	0	0	-
CCS(=O)(=O)N1CCC(C(=O)Oc2ccc(Cl)cc2)CC1	0	0	0	0	0	0
COc1ccc(-c2cn3c(C)c(C(=O)N4CCCc5ccccc54)sc3n2)cc1	0	0	0	0	0	0
Cc1ccc(NNC(=O)Nc2ccc(Cl)cc2)nn1	0	0	0	0	0	-
CCOC(=O)c1sc2nc(C)nc(N3CCN(S(=O)(=O)c4ccccc4)CC3)c2c1C	0	0	0	0	0	0
COc1cc(C(=O)OC(C)c2ccc(F)cc2)ccc1OCC(=O)N1CCOCC1 (configuration not stated)	0	0	0	0	0	0
N#C/C(=C\c1ccc(OC(=O)c2ccc(Cl)s2)cc1)c1nc2ccccc2[nH]1	0	0	49	0	0	0
Cc1ccc(NC(=O)CSc2ccc3nnc(-c4cccnc4)n3n2)cc1	0	0	63	0	0	0
O=C(CSc1ncccc1-c1nc2ccccc2[nH]1)NCc1ccco1	0	0	0	0	0	0
O=[N+]([O-])c1cccc(/C(=N/N=C/c2ccccc2Br)C23CN4CN(CN(C4)C2)C3)c1	0	0	67	0	0	0
CC1C/C(=N/NC(=O)c2cccc(F)c2)c2ccc(O)cc2C1 (configuration not stated)	0	0	0	0	13	0
SMILES	ssDAF12 agonist	hcDAF12 agonist	AHR act	DAX1 inh-1	hgDAF-12 ag	DAX1 inh-2
CC(C)Nc1cc(C(C)(C)C)nc2c(-c3ccccc3)cnn12	0	0	0	0	0	6.0
CN1/C(=C\C(=O)COC(=O)c2ccccc2O)C(C)(C)c2ccccc21	0	0	0	0	0	0
CC(=O)Nc1ccc(NC(=O)CSc2nnc(NC(=O)C3CC3)s2)cc1	0	0	0	0	0	6.5
COc1ccc(-c2nc(C#N)c(NCCCn3ccnc3)o2)cc1OC	0	0	69.6	0	0	0
Cc1ccc2nc(NC(=O)/C=C/c3ccc4c(c3)OCO4)sc2c1	0	0	0	0	0	0
Brc1ccc2nc(-c3ccco3)c(Cc3ccsc3)n2c1	1.0	0	-	0	0	-
C[n+]1c2n(c3ccccc31)N=C(c1ccc(-c3ccccc3)cc1)CS2	0	0	53.3	0	0	0
CN(C)c1ccc2c(c1)C(=NO)c1ccccc1-2	-	-	-	-	-	4.4
Clc1nccnc1N/N=C/c1ccc(Br)cc1	0	0	62.5	0	12.7	5.1
O=C(Nc1cccc(C(F)(F)F)c1)c1csc([C@H]2C[C@H](O)[C@@H](CO)O2)n1	0	0	-	0	0	-
Cn1c(O)c(C2=c3ccccc3=NC2=O)[nH]c1=S	1.2	0	61	0	0	0
OC1c2cc(Cl)ccc2-c2c(Cl)cc(Cl)cc21 (configuration not stated)	0	0	-	0	0	5.4
Cc1ccc(NC(=O)CCc2ccccc2)cc1C	0	0	-	0	0	0
CCN(CC)c1ccc(/C=N/NC(=O)Nc2ccccc2)cc1	0	0	0	0	11	0
CCC(C)NC(=O)NCc1ccccc1F (configuration not stated)	0	0	0	0	0	0
COc1ccc(-c2nc(NC(=O)Cn3c(=O)oc4ccccc43)sc2C)cc1	0	0	69.8	0	0	4.7
COc1cc2cc3c(N)c(C(=O)NCc4ccco4)sc3nc2cc1OC	-	-	0	-	-	0
CC(=O)Oc1ccc(/C(C)=N\N2CCN(Cc3ccc(Cl)cc3)CC2)cc1	0	0	0	0	0	0
CC1CCN(C(=O)CC#N)CC1	0	0	0	0	0	0
C/C(=N\NC(=S)Nc1cccc(C)c1)c1cccc(N)c1	0	0	0	0	0	0
CCOc1ccccc1NC(=O)NC(=O)N(C)S(=O)(=O)c1ccc(C)cc1	0	0	64	0	0	0
CSc1nnc2c(n1)c(C)nn2-c1ccc(C)cc1	1.3	0	0	0	0	0
O=C(NCCCNC1CCCCC1)c1ccc(/C=N/O)nc1	1.5	0	0	0	0	0
CCCCN(C(=O)CSCc1ccc(C)cc1)c1c(N)n(CCC)c(=O)[nH]c1=O	0	0	0	0	0	0
CC1(C)CC(=O)C(C=Nc2ccccc2C(=O)O)=C(O)C1	0	0	0	0	0	0
O=C(CC1=NCCNC(c2ccccc2)C1)c1ccccc1O (configuration not stated)	0	5.8	0	0	0	0
O=C(N/N=C/c1ccccc1)c1ccc2c(c1)OCO2	0	0	70.0	0	0	0
CN(C(=O)c1cccnc1)c1nnc(-c2ccccn2)s1	0	0	54	0	0	0
COc1cccc(-c2nn(-c3ccccc3)cc2CN(C)Cc2ccno2)c1	0	0	0	0	0	0
C/C(=N\NC(=O)c1ccccc1)c1ccc(-n2ccnc2)cc1	0	0	0	0	0	0

Screening results deposited in PubChem BioAssay by The Scripps Research Institute Molecular Screening Center.
